# Source: PubChem BioAssay
# KDM5B inh = Primary screen for KDM5B Histone Demethylases FDH-coupled qHTS. Lysine-specific demethylase 5B (Homo sapiens), Q9UGL1. KDM5B demethylase, FDH-coupled NADH fluorescence (FDH is formaldehyde dehydrogenase). Potency, µM (doses to about 57.7 µM), hits mostly inhibitors. actives 2.6% (n = 220,000). AID 1347165, 2019; active means well fitted inhibition curve with a large enough effect; further: 0% is about no effect; nearly all actives have a fitted effect of over 70% in size
#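 KDM5BΔAP (200 nM final) in 50 mM HEPES pH 7.5, 0.01% Tween-20 was preincubated 10 min at RT with compound over a concentration range. Substrate mix (H3K4me3 12.5 µM, α-KG 25 µM, Fe²⁺, ascorbate, NAD⁺, FDH) was added, and NADH fluorescence change over 30 min gave dose-response curves.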
# The depositor's hits bear a star; i = inactive; ! = not confirmed by another sample. This is one part of a sample in which hits are shown more often than they occur. Potency means the concentration at half of the fitted maximal effect.
SMILES,KDM5B inh
NC(=O)c1ccc(CN(C2CC2)S(=O)(=O)c2cccc3nsnc23)cc1,i
Cc1nc2scc(CC(=O)NCCC(C)C)n2c(=O)c1-c1cc(C)n(-c2ccc(F)cc2)n1,28µM*
Cc1c(-c2ccccc2)oc2c(C(=O)N3CCCC(C)C3)cccc2c1=O (stereo not given),i
CNC(=O)c1ccc(NC(=O)c2cc(=O)[nH]c3ccccc23)cc1,i
COc1ccc(F)cc1S(=O)(=O)N1CCn2c(nn(C)c2=O)C1,i
COc1cccc(/C=C(/C#N)C(=O)c2c(Cl)cccc2Cl)c1,i
Cc1c[n+](=O)c2ccccc2n1[O-],i
O=C(c1cc(C2CC2)nc2ccccc12)N1CCC1,i
O=C(O)c1cc(-c2ccncc2)cc(S(=O)(=O)N2CCCCCC2)c1,i
O=C(CCOc1cccc(F)c1)N1CCC(c2nnc3n2CCC3)CC1,i
CC(C)c1ccc(/C=C(\C#N)C(=O)NC2CCCCC2)cc1,i
CN1c2cc(C(=O)N3CCOCC3)ccc2OCC1CC(=O)NC(C)(C)C (stereo not given),i
O=C(O)CCCOc1ccc2c(c1)CCC(=O)N2,i
O=C(Nc1ccc2oc(-c3cccnc3)nc2c1)c1cccc(I)c1,i
COc1ccc(C(=O)N2CCc3nc(C4CC4)nc(-c4ccc(OC)cc4)c3C2)cc1,i
Cc1ccc2nc(C(=O)N3CCN(c4ccccc4F)CC3)cn2c1,i
O=C(c1ccoc1)N1CCC(Nc2cccn3ncnc23)CC1,13µM*
COc1cccc(CNC(=O)C2Cn3cccc3C(=O)N2Cc2ccccc2)c1OC (stereo not given),i
COc1ccc(OCC(=O)Nc2cc3c(cc2C(=O)c2ccc(C)cc2)OCCO3)cc1,i
CC(C)Cc1cc(C[C@@H]2C[C@H](NC(=O)C(C)(C)C)C2(C)C)no1,i
CCCCCCCCCCCCS(=O)CCC(=O)O (stereo not given),i
COc1ccc(OC)c(CN2CCCn3nc(C)c(-c4ccccc4OCc4ccccc4)c32)c1,28µM*
N#Cc1ccc(C(=O)Nc2ccc([C@@H](O)[C@H]3COCC(=O)N3Cc3ccccc3F)cc2)cc1,i
CC(C)NC(=O)c1cc2c(=O)n3ccccc3nc2s1,i
O=C(COc1ccc(C(=O)c2ccc(F)cc2)cc1)NC(=O)NCc1ccccc1,i
SMILES,KDM5B inh
O=[S+]([O-])(c1cccc(C(F)(F)F)c1)N1CCC2(CCN(Cc3cccs3)c3ccccc3O2)CC1,11µM*
O=C(Cn1c(=O)nc(-c2ccccc2)c2cc(Cl)ccc21)NCc1ccccc1,i
COc1ccc(/C=C/C(=O)O)cc1Br,i
COC(=O)c1cccc(NC(=O)Nc2cc(-c3nc4ccccc4o3)ccc2OC)c1,i
Brc1cccc(Oc2nc(-c3ccncc3)nc3ccccc23)c1,i
CS(=O)(=O)N1CCCC(C(=O)NCCc2ccc(F)cc2)C1 (stereo not given),i
Cc1nc2scc(CC(=O)NCCC(C)C)n2c(=O)c1-c1cc(C)n(-c2cc(F)ccc2F)n1,28µM*
CCn1cc(-c2c(-c3ccccc3)ncn2C(CO)C(=O)O)cn1 (stereo not given),i
COc1ccc(C(=O)N[C@H]2C[C@@H](Cc3cc(CN4CCOCC4)on3)C2(C)C)cc1,i
COc1ccc2c(c1)OCC(CNC(=O)c1cnn3ccccc13)C2 (stereo not given),25µM*
Cc1ccc(C(=O)/C=C/c2cccc(OC(C)C(=O)O)c2)o1 (stereo not given),i
COCCN1C(=O)CO[C@H]2CN(c3ncccn3)C[C@H]21,35µM*
O=C1CC(c2nc(-c3cccs3)no2)CN1c1ccc(F)cc1 (stereo not given),i
CSc1cccc(NC(=O)Cc2cccc(F)c2)c1,i
COc1ccc(C(=O)N[C@@H]2CCC[C@@H]2C(=O)NC(C)C)cc1,i
COCc1cc(=O)n(CC(=O)Nc2cccc(Br)c2)c(N2CCOCC2)n1,28µM*
COCc1nnc(NC(=O)CCn2ccc3ccc(F)cc32)s1,i
COc1ccc(S(=O)(=O)Nc2cc3c(cc2SC2CCCCC2)n(C)c(=O)n3C)cc1,i
COc1ccc(CN2CCC3(CC2)CNC(=O)c2ccccc2O3)cc1,i
CN(C)C[C@@H]1CN(Cc2ccccc2)C[C@H]1NC(=O)c1ccoc1,i
Cc1ccc(F)cc1NC(=O)NCCc1coc(-c2ccccc2)n1,i
COc1ncccc1-c1ncc2c(n1)OCCN(c1ccccc1)C2=O,i
O=C1Nc2ccc(-c3ccccc3)cc2C(=O)N2CC[C@H](NS(=O)(=O)c3cccs3)[C@@H]12,i
CNC(=O)c1cccc(-c2cnc(Nc3cccc(F)c3)c3c2CCO3)c1,32µM*
O=C(NCc1ccc(Cl)cc1)c1cc2n(n1)CC(c1ccc3c(c1)OCO3)OC2 (stereo not given),28µM*
SMILES,KDM5B inh
Cc1ccc(CNC(=O)c2ccc3c(c2)CN(C2CCC2)CCO3)cc1,i
CN1C[C@@H](NC(=O)c2ccc(F)cc2)C[C@H]1c1nc(-c2ccccc2)no1,i
Cc1c(Cl)cccc1NC(=O)c1nn(C)c(=O)c2ccccc12,i
c1ccc(-c2nc3ccncc3[nH]2)nc1,126µM*!
CCC(CO)Nc1nc2c(c(=O)n(Cc3ccc(Cl)cc3Cl)c(=O)n2C)n1C (stereo not given),i
CCc1c(C)nc2ncnn2c1Sc1ccc(NC(=O)c2ccc(OC)c(OC)c2)cc1,i
Cn1ccc2c(C(=O)NCCC(N)=O)nc(-c3ccccc3C(F)(F)F)cc21,i
O=C(NCc1ccc2c(c1)OCO2)c1cccc(S(=O)(=O)N2CCc3ccccc3C2)c1,i
CCc1ccc(-c2noc(CSc3ccc(S(=O)(=O)N4CCN(C)CC4)cn3)n2)cc1,i
Cc1ccccc1NC(=O)CSC1CCCC1,i
Cc1cccc(OCC(=O)N[C@@H]2CN(c3ncccn3)C[C@H]2CN(C)C)c1,22µM*
COCCN1CCC2(CCC1=O)CN(C(=O)NC(C)C)CCN2C (stereo not given),i
c1ccc2c(-c3nc4ccncc4[nH]3)c[nH]c2c1,40µM*!
CNC1CCCc2ccccc21 (stereo not given),i
CSCCC(NC(=O)c1ccc(Cl)cc1Cl)C(=O)Nc1ccc(C)cc1 (stereo not given),i
Cc1noc(C)c1-c1cc2c(cc(-c3ccccc3)n2C)c(Nc2ccncn2)n1,35µM*
Cc1ccccc1S(=O)(=O)N1CCCC(Cc2noc(-c3cccnc3)n2)C1 (stereo not given),i
Cn1ncc2c(C(=O)NCc3ccncc3)cc(-c3ccc(F)cc3)nc21,79µM*
COc1ccc(C(=O)Nc2nc3c(s2)C[C@@H]2[C@](C)(CO)[C@H](O)CC[C@@]2(C)[C@@H]3CC(=O)NC(C)C)cc1,i
CC(=O)N1CCN(C(=O)C[C@@H]2C[C@@H](C(C)C)[C@H](CNC(=O)Nc3cccc(F)c3)C=C2C)CC1,i
C/C(=N\NC(=O)C(C)C)c1ccccc1,i
CN(c1ccc(F)cc1)C1CN(C(=O)OC(C)(C)C)C1,i
COc1cccc(-c2nc(CCNC(=O)COc3ccc(Cl)cc3)cs2)c1,i
